Inconclusive results are not listed. Active and inactive are the calls of the source. Rule for the calls: active = hit-call score of the fitted dose curve at least 0.9, where 1 is the maximum; inconclusive = response in the unintended direction; inactive = score below 0.9.
These compounds were tested against Peroxisome proliferator-activated receptor gamma (Homo sapiens) (UniProt P37231) (assay: ATG_PPARg_TRANS: Attagene TRANS-FACTORIAL HepG2 Assay for human Peroxisome Proliferator-activated Receptor-gamma (PPARg) (AID 2283007)).
Sequence of Peroxisome proliferator-activated receptor gamma (Homo sapiens) (P37231 whole entry, looked up, the tested form may be a part): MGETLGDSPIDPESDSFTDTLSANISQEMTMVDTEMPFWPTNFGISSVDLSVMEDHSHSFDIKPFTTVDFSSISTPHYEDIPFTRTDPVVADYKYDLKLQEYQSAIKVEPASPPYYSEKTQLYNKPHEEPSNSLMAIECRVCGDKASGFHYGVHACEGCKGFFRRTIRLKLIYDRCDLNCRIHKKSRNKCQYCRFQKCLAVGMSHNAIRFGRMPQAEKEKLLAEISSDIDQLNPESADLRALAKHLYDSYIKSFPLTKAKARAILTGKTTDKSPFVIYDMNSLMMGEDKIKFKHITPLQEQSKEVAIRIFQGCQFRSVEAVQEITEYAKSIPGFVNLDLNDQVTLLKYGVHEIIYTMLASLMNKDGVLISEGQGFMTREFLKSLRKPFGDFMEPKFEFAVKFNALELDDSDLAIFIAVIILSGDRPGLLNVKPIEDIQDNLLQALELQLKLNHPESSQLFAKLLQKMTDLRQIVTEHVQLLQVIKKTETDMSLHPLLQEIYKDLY
How it was run: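 After 24 h of chemical exposure, transfected HepG2 cells carrying PPARγ-Gal4 chimera reporter constructs are lysed for RNA. Reporter transcripts are measured by RT-PCR and capillary electrophoresis with fluorescent labelling, and gain of signal is fitted versus DMSO.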

SMILES | outcome | AC50
CCCC(=O)OC/C=C(\C)CCC=C(C)C | inactive | 
O=S(=O)(O)c1cccc2ccccc12 | inactive | 
CCCCCCC1CCC(=O)O1 (configuration not stated) | inactive | 
O=[N+]([O-])c1ccccc1C(F)(F)F | inactive | 
C=C1CC[C@H]2C[C@@H]1C2(C)C | inactive | 
CCCCCC1CCCC(=O)O1 (configuration not stated) | inactive | 
O=C(OCc1ccccc1)c1ccccc1 | inactive | 
Oc1ccc(Oc2ccccc2)cc1 |  | 28 µM (active)
CCCCCC[C@@H](O)C/C=C\CCCCCCCC(=O)O |  | 27.4 µM (active)

The compounds below were run against Nuclear receptor subfamily 1 group I member 2 (Homo sapiens) (UniProt O75469) (assay: ATG_PXR_TRANS: Attagene TRANS-FACTORIAL HepG2 Assay for human Pregnane X Receptor (PXR) (AID 2283008)).
Sequence of Nuclear receptor subfamily 1 group I member 2 (Homo sapiens) (O75469 whole entry, looked up, the tested form may be a part): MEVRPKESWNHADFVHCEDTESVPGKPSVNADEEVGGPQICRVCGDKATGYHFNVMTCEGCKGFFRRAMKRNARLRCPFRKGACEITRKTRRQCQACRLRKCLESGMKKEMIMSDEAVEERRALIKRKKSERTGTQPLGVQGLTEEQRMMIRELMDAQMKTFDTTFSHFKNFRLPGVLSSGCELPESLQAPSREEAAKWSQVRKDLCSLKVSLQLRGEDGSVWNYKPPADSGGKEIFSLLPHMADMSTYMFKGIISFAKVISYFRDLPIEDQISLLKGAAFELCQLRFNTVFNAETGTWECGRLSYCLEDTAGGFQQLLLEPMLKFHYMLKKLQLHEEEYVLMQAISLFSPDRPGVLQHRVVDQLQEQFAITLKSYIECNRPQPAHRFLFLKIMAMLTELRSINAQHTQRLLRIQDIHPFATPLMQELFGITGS
How it was run: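 Trans-factorial format: exogenous NR-Gal4 fusion activity, not endogenous factor, in transfected human HepG2 liver cells. After 24 h dosing, RNA isolated, reverse-transcribed, amplified and resolved by capillary electrophoresis; induction scored versus DMSO.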

SMILES | outcome | AC50
CCCC(=O)OC/C=C(\C)CCC=C(C)C | inactive | 
O=S(=O)(O)c1cccc2ccccc12 | inactive | 
C/C=C(\C)C(=O)OCC/C=C\CC | inactive | 
CC/C=C\CC/C=C/C(OCC)OCC | inactive | 
C=CCOCC(CC)(CO)COCC=C | inactive | 
O=[N+]([O-])c1ccccc1C(F)(F)F | inactive | 
CCC(=O)OCc1ccc(OC)cc1 |  | 31.6 µM (active)
C=C1CC[C@H]2C[C@@H]1C2(C)C |  | 10.4 µM (active)
COC(=O)[C@]1(C)CCC[C@@]2(C)[C@H]1CC=C1C=C(C(C)C)CC[C@@H]12 |  | 25.1 µM (active)
CCCCCCC1CCCC(=O)O1 (configuration not stated) | inactive | 
Oc1cccc2ccccc12 | inactive | 
C=CN1CCCCCC1=O | inactive | 
CN(C)c1ccc(C(c2ccccc2)c2ccc(N(C)C)cc2)cc1 |  | 2.06 µM (active)
c1ccc2c(c1)Oc1ccccc1S2 | inactive | 
CC[N+](CC)(CC(=O)Nc1c(C)cccc1C)Cc1ccccc1 (tested in a mixture with another compound) | inactive | 

These compounds were tested against human Retinoic Acid Receptor gamma (RARg), RARG (gene 5916) (UniProt P13631) (assay: ATG_RARg_TRANS: Attagene TRANS-FACTORIAL HepG2 Assay for human Retinoic Acid Receptor gamma (RARg) (AID 2283009)).
Sequence of human Retinoic Acid Receptor gamma (RARg), RARG (gene 5916) (P13631 whole entry, looked up, the tested form may be a part): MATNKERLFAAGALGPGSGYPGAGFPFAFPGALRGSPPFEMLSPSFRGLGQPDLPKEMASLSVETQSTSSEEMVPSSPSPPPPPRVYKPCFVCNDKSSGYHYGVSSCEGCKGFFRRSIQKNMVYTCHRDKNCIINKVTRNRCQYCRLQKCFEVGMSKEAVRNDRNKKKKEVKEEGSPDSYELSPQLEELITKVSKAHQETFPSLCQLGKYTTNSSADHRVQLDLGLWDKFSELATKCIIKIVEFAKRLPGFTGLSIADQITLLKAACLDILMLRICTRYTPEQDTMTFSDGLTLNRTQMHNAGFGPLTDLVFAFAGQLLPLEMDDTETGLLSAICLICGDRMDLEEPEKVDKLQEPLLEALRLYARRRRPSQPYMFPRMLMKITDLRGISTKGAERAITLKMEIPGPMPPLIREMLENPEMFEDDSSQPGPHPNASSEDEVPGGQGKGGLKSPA
How it was run: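 Transactivation of exogenous RARg-Gal4 fusion measured as reporter transcript induction after 24 h in transfected HepG2 cells. RNA reverse-transcribed, amplified, fluorescently labeled and resolved by capillary electrophoresis; increase relative to DMSO.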

SMILES | outcome
CCCCCCC(O)CCCCCCCCCCC(=O)OC (configuration not stated) | inactive
CN1CCCC1 | inactive
CCCCCCC1CCC(=O)O1 (configuration not stated) | inactive
O=[N+]([O-])c1ccccc1C(F)(F)F | inactive
CCC(=O)OCc1ccc(OC)cc1 | inactive
CCCCCC1CCCC(=O)O1 (configuration not stated) | inactive
COC(=O)[C@]1(C)CCC[C@@]2(C)[C@H]1CC=C1C=C(C(C)C)CC[C@@H]12 | inactive
c1ccc(CNc2ncnc3nc[nH]c23)cc1 | inactive

What follows are compounds tested against human RAR-related Orphan Receptor beta (RORb), RORB (gene 6096) (UniProt Q92753) (assay: ATG_RORb_TRANS: Attagene TRANS-FACTORIAL HepG2 Assay for human RAR-related Orphan Receptor beta (RORb) (AID 2283010)).
Sequence of human RAR-related Orphan Receptor beta (RORb), RORB (gene 6096) (Q92753 whole entry, looked up, the tested form may be a part): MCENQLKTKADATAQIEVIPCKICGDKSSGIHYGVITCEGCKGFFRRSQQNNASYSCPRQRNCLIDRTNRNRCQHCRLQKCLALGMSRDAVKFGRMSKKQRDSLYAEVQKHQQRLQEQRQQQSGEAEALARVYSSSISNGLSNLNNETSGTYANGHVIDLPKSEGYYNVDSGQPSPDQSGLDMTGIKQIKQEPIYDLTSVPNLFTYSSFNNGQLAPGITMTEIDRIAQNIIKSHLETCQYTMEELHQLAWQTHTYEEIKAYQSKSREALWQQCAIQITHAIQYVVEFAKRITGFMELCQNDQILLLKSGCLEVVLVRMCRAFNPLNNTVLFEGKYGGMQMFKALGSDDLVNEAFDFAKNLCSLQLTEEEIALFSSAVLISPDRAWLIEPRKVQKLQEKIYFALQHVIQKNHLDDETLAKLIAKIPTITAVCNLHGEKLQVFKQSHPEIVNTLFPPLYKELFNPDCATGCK
How it was run: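 Read-out is reporter mRNA induction, quantified by RT-PCR with fluorescent capillary electrophoresis, 24 h post-dose in transiently transfected HepG2 expressing exogenous NR-Gal4 chimera. Activity fitted upward versus DMSO.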

SMILES | outcome
COC(=O)c1ccccc1 | inactive
O=C(O)/C=C/C(=O)O | inactive
CC/C=C\CC/C=C/C(OCC)OCC | inactive
CCO[Si](CCCN)(OCC)OCC | inactive
O=[N+]([O-])c1ccccc1C(F)(F)F | inactive
CCc1cc(C(N)=S)ccn1 | inactive
Cc1cc2nc3c(=O)[nH]c(=O)nc-3n(C[C@H](O)[C@H](O)[C@H](O)CO)c2cc1C | inactive
CC(=O)CCc1ccccc1 | inactive
CNC[C@H](O)[C@@H](O)[C@H](O)[C@H](O)CO | inactive
CC[N+](CC)(CC(=O)Nc1c(C)cccc1C)Cc1ccccc1 (tested in a mixture with another compound) | inactive

— PubChem BioAssay (EPA / NIEHS)
